Test results: PubChem BioAssay (NCI)
Values joined by “and” are separate entries in the source; they are usually repeats but may differ in a detail not shown here. Equal entries are not always repeated. This is part of a sample that, as a whole, favours compounds with a hit. Of some 79,000 tested, about 15% had one in any assay. Rule as the data show it: active = growth inhibition above about 70%; inactive = the rest. Where a SMILES comes first, the peptide text is derived from it. The star is where a group is joined. Cbz = O=C(OCc1ccccc1)*

Experiments:
[1] = NCI Yeast Anticancer Drug Screen. Data for the rad50 strain (AID 155);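 also: 0% = growth of vehicle-only cultures of the same strain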; conditions: S. cerevisiae rad50 strain growth inhibition, hits give high values; at 50.0 µM unless noted
How it was run: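 Vehicle-treated cultures provide the reference for the growth inhibition reported for compound-exposed, repair-deficient yeast.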

[2] = NCI Yeast Anticancer Drug Screen. Data for the mec2-1 strain (AID 157); conditions: S. cerevisiae mec2-1 strain, hits give high values; at 50.0 µM unless noted
How it was run: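 Each compound was tested on mec2-1 yeast, a strain altered in DNA damage repair or cell cycle control. Growth inhibition is reported relative to vehicle.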

[3] = NCI Yeast Anticancer Drug Screen. Data for the sgs1 mgt1 strain (AID 161);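 also: 0% = growth of cultures given vehicle only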; conditions: S. cerevisiae sgs1 mgt1 strain, hits give high values; at 50.0 µM unless noted
How it was run: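 Inhibition of yeast growth, normalised to vehicle-treated controls, is reported for a strain bearing genetic alterations in DNA damage repair.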

[4] = NCI Yeast Anticancer Drug Screen. Data for the cln2 rad14 strain (AID 165);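 also: 0% = growth equal to vehicle treated cultures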; conditions: S. cerevisiae cln2 rad14 strain, hits give high values; at 50.0 µM unless noted
How it was run: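 Test compounds were added to cln2 rad14 yeast cultures; inhibition of growth was then determined by comparison with vehicle treatment.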

[5] = NCI Yeast Anticancer Drug Screen. Data for the bub3 strain (AID 167); conditions: S. cerevisiae bub3 mutant strain, hits give high values; at 50.0 µM unless noted
How it was run: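 Mutant yeast screening strain plus compound; vehicle-treated cultures serve as the 0% inhibition reference.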

[6] = NCI Yeast Anticancer Drug Screen. Data for the mlh1 rad18 strain (AID 175); conditions: S. cerevisiae mlh1 rad18 strain growth inhibition, hits give high values; at 50.0 µM unless noted
How it was run: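 Inhibition values reflect reduced growth of mutant yeast versus vehicle-treated controls following compound exposure; the mutations affect DNA damage repair.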

Measured: growth inhibition

CC(=O)CC(=O)Nc1ccc(OS(N)(=O)=O)cc1
inactive: [1] -9.55% | [2] -22.4% | [3] 1.95% | [4] 3.1% | [5] 2.3% | [6] -15.2%

CCOC(=O)CN1C(=O)/C(=C2\SC(=S)N(CC(=O)OCC)C2=O)SC1=S
inactive: [1] 19.1% | [2] 9.95% | [3] 16.1% | [4] 7.7% | [5] -3.9% | [6] 9.4%

C=CCC(Cc1ccccc1)C(N)=O (centres undefined)
inactive: [1] -21.1% | [2] -51.7% | [3] -14.5% | [4] 10.6% | [5] -22.2% | [6] 14.4%

C[n+]1cn(-c2nc3ccccc3nc2[N-]S(=O)(=O)c2ccccc2)c2ccccc21
inactive: [1] -0.2% | [2] -5.7% | [3] -13.2% | [4] -18.4% | [5] -20.1% | [6] -38.5%

CC(=O)Nc1ccc(N(C)C)cc1
inactive: [1] 0.15% | [2] -3.4% | [3] 0.55% | [4] 10.2% | [5] 14.7% | [6] -7.85%

Clc1ccc(/C=C/c2nc(Cl)c(-c3ccc(Cl)cc3)c(Cl)n2)cc1
inactive: [1] -15.2% | [2] -18.8% | [3] -3.1% | [4] 14.3% | [5] -23.8% | [6] 5.3%

Cc1ccc(O)c(-c2ccnn2-c2ccccc2)c1
inactive: [1] 20.5% | [2] 33.9% | [3] 15.1% | [4] -10.8% | [5] 5.25% | [6] 35.8%

O=S(=O)(O)CCCOC1COc2ccccc2OCCOCCOc2ccccc2OC1
inactive: [1] -0.65% | [2] 1.65% | [3] -15.5% | [4] -6.45% | [5] -4.1% | [6] -7.55%

O=[N+]([O-])c1cccc(Nc2nc(Cl)nc(Cl)n2)c1
inactive: [1] -0.65% | [2] 21% | [3] 5.25% | [4] -8.25% | [5] -18.8% | [6] -14.5%

Cc1c(Cl)cccc1NC(=O)COc1ccc(Cl)cc1
inactive: [1] 16.4% | [2] 9.4% | [3] 4.2% | [4] -3.7% | [5] 6.5% | [6] 4.05%

Cc1ccc(NCC2CC/C(=C\c3ccc(Cl)cc3)C2=O)cc1 (centres undefined)
inactive: [1] -43.8% | [2] -22.8% | [3] -33.4% | [4] -50.5% | [5] -10.2% | [6] -32.3%

S=c1[nH]c2ccccc2c(=S)n1CN1CCCCC1
inactive: [1] -26.6% | [2] -27.4% | [3] -15.3% | [4] -13.1% | [5] 4.6% | [6] -11.9%

COc1cccc(N2C(=O)C3c4[nH]c5ccccc5c4C4c5ccccc5CCC4C3C2=O)c1 (centres undefined)
inactive: [1] -0.1% | [2] 4.4% | [3] 5.05% | [4] 2.95% | [5] -0.6% | [6] 20.9%

COC(=O)C(CC(C)C)NC(=O)C(CC(N)=O)NC(=O)C(NC(=O)OCc1ccccc1)C(C)C (stereo not drawn) (Cbz-Val-Asn-Leu-OMe; configuration not given here)
inactive: [1] 38.1% | [2] 24.5% | [3] 8.9% | [4] 14.7% | [5] 9.3% | [6] 36.5%

CC1CCC(C(C)C)C(NNC(N)=O)C1 (centres undefined)
inactive: [1] 39.5% and 9.65% | [2] 12.7% and 3.8% | [3] 5% and 6.8% | [4] 14.3% and 3.4% | [5] 45% and -0.95% | [6] 15.9% and 9.6%

CCCCCCCSCC(=O)OCC
inactive: [1] -12.6% | [2] -19.8% | [3] -22.5% | [4] 7.2% | [5] -6.5% | [6] -5.75%

Nc1ncnc2c1ncn2C1OC(COP(=O)(O)O)C(O)C1O (centres undefined)
inactive: [1] -9.65% and -9.3% | [2] 1.65% and -12.6% | [3] 15.6% and -9.1% | [4] 2.95% and 9.25% | [5] 0.85% and -17.9% | [6] -9% and -13.2%

O=CC(NC(=O)N(CCCl)N=O)C(O)C(O)C(O)CO (centres undefined)
inactive: [1] -8% | [2] -2.3% | [3] 2.15% | [4] -1.7% | [5] -4.95% | [6] 5.75%

NC1=NCC(CN2CCCCC2)O1 (centres undefined)
inactive: [1] 7.1% | [2] 1.8% | [3] -4.05% | [4] -2.4% | [5] -8.3% | [6] 5.9%
